Results: PubChem BioAssay AID1578 (Sanford-Burnham Center for Chemical Genomics, 2009)
In all, about 290,000 compounds went through this assay and about 3,000 (1%) were called active. The sample as a whole holds a higher share of actives than the screen did. Unmarked numbers belong to inactive results. Cut-off read from the data, not from the text of the source: active = inhibition mostly above about 36% (no sharp cut-off); inactive = mostly below about 34%.

test: NOD1 signaling inhibitors, primary screen, cell-based, luminescence, uHTS (AID 1578); settings: NOD1-driven NF-kB luciferase reporter cells, at 4 µM, active compounds read high;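 note: HEK-293T reporter cells stimulated with the NOD1 agonist gamma-tri-DAP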

| SMILES | inhibition |
| --- | --- |
| C/C(=N\NC(=O)c1ccc2ccccc2c1)c1cccs1 | -67.5% |
| CC1CCc2c(sc3ncn(CC(=O)N=Nc4c(O)[nH]c5ccccc45)c(=O)c23)C1 (stereo not given) | 4% |
| O=C(/C=C/c1ccc([N+](=O)[O-])cc1)Nc1cccnc1 | -4.6% |
| CCC(C(=O)N1CCN(c2ncccn2)CC1)c1ccccc1 (stereo not given) | 4.2% |
| COc1ccc2nccnc2c1[N+](=O)[O-] | -0.6% |
| CCN(CC)C(=S)Sc1c(-c2ccccc2)c2cc(Cl)ccc2[nH]c1=O | 78.1% (active) |
| COc1ccc(CN(C)c2nc(-c3cccnc3)nc3ccccc23)cc1OC | 36.1% |
| Cc1csc(=S)n1-c1ccccc1 | 5.1% |
| CCN(CC)C(=O)Cn1cc(C(=O)C(=O)N(CC)C2CCCCC2)c2ccccc21 | -4.6% |
| COC(=O)c1c(NC(=O)c2cccs2)sc2c1CCC(C)C2 (stereo not given) | -32.6% |
| COc1ccc2c(c1OC)C(=O)OC2 | 33.6% (active) |
| COc1ccc(NC(=O)CN(C)C(=O)c2ccc(-c3cccc(C(F)(F)F)c3)o2)cc1 | -14.7% |
| CC1Sc2ccc(S(=O)(=O)N3CCN(c4ccccc4)CC3)cc2NC1=O (stereo not given) | 30.2% |
| CCOC(=O)C(=Cc1ccc(-n2ccnc2)cc1)C(=O)OCC | 45.8% (active) |
| Fc1cccc(CN2CCN(Cc3nc(CCc4ccccc4)no3)CC2)c1 | -21.1% |
| COc1cccc(/C=C2\SC(=S)N(CCCC(=O)Nc3cc(C)on3)C2=O)c1 | -22.5% |
| CCc1ccc2oc(C(=O)NCCc3ccc(S(N)(=O)=O)cc3)cc(=O)c2c1 | -0.9% |
| Brc1ccc(C=Nc2ccc3c(c2)OCCOCCOCCO3)s1 | -40.4% |
| NC(=O)C1CCN(C(=O)c2ccc3c(c2)S(=O)(=O)c2ccccc2C3=O)CC1 | 1.2% |
| O=C(Nc1nc2ccccc2[nH]1)c1ccccc1O | 1.5% |
| O=C(Nc1nnc(C2CC2)s1)c1ccc(Cl)c(S(=O)(=O)N2CCc3ccccc3C2)c1 | 59% |
| O=C(/C=C/Nc1ccc(Br)cc1F)c1ccco1 | 53.7% (active) |

| SMILES | inhibition |
| --- | --- |
| O=C(CCC(=O)Nc1cc(C(F)(F)F)ccc1Cl)N/N=C\c1cc([N+](=O)[O-])ccc1O | 3% |
| CC(=O)Nc1ccc(Oc2cnccn2)cc1 | -8.8% |
| COc1ccc(-c2noc(N3CCC(C(=O)NCc4ccccc4Cl)CC3)n2)cc1 | 49.5% |
| Cc1nc2ccccn2c1C(=O)N=Nc1c(O)[nH]c2ccccc12 | 11.6% |
| O=C(CCN1CCN(Cc2ccccc2)CC1)NNC(=O)Cc1ccc(Cl)c(Cl)c1 | -1.2% |
| CC(=O)NCC(=O)OC(C)C(=O)Nc1ccc(C(C)=O)cc1 (stereo not given) | -17.4% |
| COc1cccc(/C=N/N2CCN(C3c4ccccc4-c4ccccc43)CC2)c1O | -6.4% |
| COCCn1c(=NC(=O)/C=C/c2ccccc2)sc2cc(NC(C)=O)ccc21 | -16.2% |
| Clc1ccc(-c2nnc(C3CC3)o2)cc1 | -15.4% |
| O=C(C[N+]1(CC#Cc2ccccc2)CCCCC1)c1ccc(Cl)cc1 | -15.6% |
| CC(=O)Nc1nc2c(ccc3ccccc32)s1 | -38% |
| Oc1c(Br)cc(Br)c(/C=N/n2c(-c3ccccc3)n[nH]c2=S)c1Br | 63.3% (active) |
| CCOc1ccc(/C=C/c2nc(C#N)c(NCCCOC)o2)cc1 | -11.6% |
| COc1cccc(/C=C2\SC(=S)N(CCCC(=O)N3CCCCC3)C2=O)c1 | 0% |
| COc1ccc(-c2nc(N3CCCC3)[nH]c(=O)c2C#N)cc1 | -42.4% |
| CNc1cc(C)nc(N2CCOCC2)n1 | -5.2% |
| N#C/C(=C(/O)c1cc2ccccc2o1)c1nc2ccccc2s1 | 65.8% (active) |
| Cc1ccc2[nH]cc(C(=O)CCl)c2c1 | 107% (active) |
| CC(=O)Nc1cc(-c2ccc(Cl)cc2)nn1-c1ccccc1 | -11.7% |
| Cc1nc2sc(C(N)=O)c(N)c2c(C)c1CC(=O)c1ccccc1 | 84.2% (active) |
| Cc1ccc(C(=O)O/N=C(\N)c2ccccn2)cc1 | 11.3% |
| COc1ccc(C(=O)n2cnc3ccccc32)cc1 | -10.8% |

| SMILES | inhibition |
| --- | --- |
| COc1cc(CNC2CCCCCCC2)ccc1OCC(N)=O | -34.5% |
| CC1(C)Cc2c(sc(NC(=O)c3ccccc3)c2C(=O)O)CO1 | -22.9% |
| O=C(NC1CCCCC1)N1CCCC(CNS(=O)(=O)Cc2ccccc2)C1 (stereo not given) | -23.7% |
| CC(=O)COc1cc2c(-c3cc4ccccc4o3)cc(=O)oc2cc1C | 40.5% |
| CC/C(=N\NC(=O)c1ccc(Br)cc1)c1ccccc1 | -30.9% |
| O=C(Nc1nc2ccc(F)cc2s1)c1cccs1 | -59.7% |
| Cc1ccc(OCC(O)CNC2CCCC2)c(C)c1 (stereo not given) | 0% |
| CCSC1=N/C(=C\c2ccccc2)C(=O)N1c1ccc(OC)cc1 | 30.2% |
| N#C/C(=C(/O)COC(=O)c1ccc(Cl)c(S(=O)(=O)N2CCOCC2)c1)c1nc2ccccc2[nH]1 | 17.7% |
| Cc1ccc(-c2nnn(Cc3nc(N)nc(N4CCOCC4)n3)n2)cc1 | 5.1% |
| CCN1CCN(c2ncnc3sc(C)c(-c4ccccc4)c23)CC1 | -8.6% |
| CCN1/C(=C\C(C)=O)Sc2ccc(OC)cc21 | 16.9% |
| O=C(Nc1ccc(Cl)cc1)c1sccc1-n1cccc1 | -13% |
| O=C(NCc1nc(-c2ccc(C(F)(F)F)cc2)no1)Nc1cc(Cl)cc(Cl)c1 | 44.1% (active) |
| CCC(CC)c1nnc(NC(=O)c2ccc(N3CCCC3=O)cc2)s1 | -14.4% |
| Cc1cc(OCc2ccc(C(=O)n3cccn3)o2)ccc1Cl | -24.5% |
| COc1ccc(Cn2c(C)c(C)c(C#N)c2NC(=O)Nc2ccc(F)cc2)cc1 | -50% |
| COc1cc(O)c(C(CCN2CCOCC2)c2ccc(N(C)C)cc2)c(OC)c1 (stereo not given) | 4.8% |
| O=C(O)c1nc(N2CCCC2)ncc1Cl | 0.1% |
| O=C(Nc1cccc(NC(=O)c2cccs2)c1)c1ccc([N+](=O)[O-])o1 | 36.9% (active) |
| COc1ccc(/C=N/NC(=O)c2c(-c3ccccc3)noc2C)cc1[N+](=O)[O-] | -15.9% |
